From PubChem BioAssay (NCI)
“And” between values parts separate entries of the source, which are not always exact repeats. Equal entries are not always repeated. This is part of a sample that, as a whole, favours compounds with a hit. Of some 79,000 tested, about 15% had one in any assay. Values without a mark were called inactive. The source made the active and inactive calls. Cut-off read from the data, not from the text of the source: active = growth inhibition above about 70%; inactive = the rest. Where a SMILES comes first, the peptide text is derived from it.

Key:
[1] = NCI Yeast Anticancer Drug Screen. Data for the rad50 strain (AID 155);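 note: 0% = growth of vehicle-only cultures of the same strain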; conditions: S. cerevisiae rad50 strain growth inhibition, active compounds read high; at 50.0 µM unless noted
Summary of the method: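 Growth of the mutant yeast was measured after compound exposure and referenced to vehicle-treated cultures.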

[2] = NCI Yeast Anticancer Drug Screen. Data for the mec2-1 strain (AID 157); conditions: S. cerevisiae mec2-1 strain, active compounds read high; at 50.0 µM unless noted
Summary of the method: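 Vehicle-treated cultures served as reference for growth inhibition of compound-exposed mec2-1 yeast.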

[3] = NCI Yeast Anticancer Drug Screen. Data for the sgs1 mgt1 strain (AID 161);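 note: 0% = growth of cultures given vehicle only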; conditions: S. cerevisiae sgs1 mgt1 strain, active compounds read high; at 50.0 µM unless noted
Summary of the method: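 Mutant yeast exposed to compound; growth scored against vehicle-only wells.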

[4] = NCI Yeast Anticancer Drug Screen. Data for the cln2 rad14 strain (AID 165);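 note: 0% = growth equal to vehicle treated cultures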; conditions: S. cerevisiae cln2 rad14 strain, active compounds read high; at 50.0 µM unless noted
Summary of the method: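 Each compound was tested on cln2 rad14 yeast. Inhibition of growth was calculated against vehicle-exposed controls.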

[5] = NCI Yeast Anticancer Drug Screen. Data for the bub3 strain (AID 167); conditions: S. cerevisiae bub3 mutant strain, active compounds read high; at 50.0 µM unless noted
Summary of the method: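 Whole-cell yeast assay. The mutant strain was incubated with compounds, and growth inhibition was determined by comparison with vehicle-treated cells.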

[6] = NCI Yeast Anticancer Drug Screen. Data for the mlh1 rad18 strain (AID 175); conditions: S. cerevisiae mlh1 rad18 strain growth inhibition, active compounds read high; at 50.0 µM unless noted
Summary of the method: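 Vehicle-treated cultures served as the reference for growth inhibition in a yeast strain carrying DNA damage repair alterations exposed to each compound.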

SMILES | growth inhibition [1] | growth inhibition [2] | growth inhibition [3] | growth inhibition [4] | growth inhibition [5] | growth inhibition [6]
O=C(NCCCOC(=O)CCCCCCCCC(=O)OCCCNC(=O)NC(=O)c1c[nH]c(=O)[nH]c1=O)NC(=O)c1c[nH]c(=O)[nH]c1=O | -11.5% | -18.6% | -7.85% | 8.3% | 6.05% | -14.9%
c1ccc2c(c1)nnn2C1CCCCO1 (stereo unspecified) | -4.8% | -13.2% | -19.5% | -5.1% | -22.4% | -72.8%
CC(=O)CC(=O)Nc1ccc(OS(N)(=O)=O)cc1 | -9.55% | -22.4% | 1.95% | 3.1% | 2.3% | -15.2%
CCCCN1CCC(N)=NC1=O | 10.1% | -24.9% | -9.1% | 9.2% | -5.6% | -4.15%
CCn1c(=O)n(Cc2ccccc2)c(=O)c2ccccc21 | 19.6% | 8.95% | 24.8% | 10.8% | -4.7% | 30.3%
ClCc1ccccc1C(c1ccccc1)c1ccccc1 | -0.8% | 20.4% | 7.1% | -32.1% | 24.9% | 21.9%
CCOC(=O)O/C(C)=C\c1ccc(Cl)cc1 | 2.45% | -2.65% | -12.4% | -50.4% | -34.9% | 7.05%
CCCCCCC(CCN(C)C)(C(C)=O)c1ccccc1 (stereo unspecified) | -3.3% | 3.7% | 1.05% | -3.5% | 6.85% | 11.1%
O=C(O)CCCCCCCC(=O)O | 15.4% | -0.45% | 16.9% | -3.05% | 5.5% | 27.2%
CN(C)CC(O)(C(=O)c1ccccc1)c1ccccc1 (stereo unspecified) | -4.35% | -9.8% | -13.5% | -25.2% | -19.6% | -6.05%
COC(=O)C1(C)CCCC2(C)C1CCC1(O)C(O)C(C(C)C)=CCC21 (stereo unspecified) | 4.3% | -2.35% | 2.55% | -2.25% | -1.95% | 20.2%
CN1c2ccccc2N(C)C23N(C)c4ccccc4N(C)C12N(C)c1ccccc1N3C (stereo unspecified) | -33% | 1.8% | -67.4% | 18.7% | -22.1% | -20.9%
CC(=O)Nc1ccccc1C(C#N)Cc1ccccc1 (stereo unspecified) | 13.3% | 5.55% | 14.1% | -32.4% | 1.15% | 8.95%
COc1ccccc1CN1CCCN(Cc2ccccc2OC)C1c1cccc(F)c1 | 0.75% | 9.9% | 0.65% | 16.4% | 6.65% | 17.8%
C=C1c2nc3ccccc3n2C=C(c2ccc(C)cc2)N1c1ccc(C)cc1 | 24.6% | 18% | 16.2% | 25% | 11.2% | 29.8%
CC(=O)NC(C)c1ccccc1 (stereo unspecified) | -4.75% | 40.1% | 15.3% | -11.9% | -1.55% | 3.3%
O=C(O)CNOCN1C(=O)c2ccccc2C1=O | 11.6% | -1.25% | 13.3% | -21.6% | -16% | 14.4%
CC(C)CC(NC=O)C(=O)O (stereo unspecified) | 11.2% | 1.85% | -0.4% | 9.45% | -0.3% | 8.35%
COc1ccc(-c2oc3c(CC(=O)O)cccc3c(=O)c2OC)cc1 | -8.75% | -15.3% | -25.3% | -14.4% | -12.7% | -12.3%
Cc1c(Cl)cccc1NC(=O)CCl | 7.95% | 32.1% | 28.2% | 5.75% | -3.85% | 16.2%
CNC(CCCCC1CCCCC1)C(=O)O (stereo unspecified) | 8.2% | 3.4% | 12.1% | -10.8% | -8.2% | -0.2%

SMILES | growth inhibition [1] | growth inhibition [2] | growth inhibition [3] | growth inhibition [4] | growth inhibition [5] | growth inhibition [6]
O=c1ccc2ccccc2cc1 | 14.3% | -18.6% | 20.8% | -39.9% | 8.15% | 8.4%
O=C(NCCNC(=O)C(Br)(Br)Br)C(Br)(Br)Br | 82.3% (active) | 53.5% | 58% | 44.7% | 69.5% | 72.8% (active)
CC/C=C/C(CC)(C(=O)OCC)C(=O)OCC | 5.45% | -15.8% | -6.7% | -2% | -16.3% | -20.1%
CC(=O)OC(CCC1CO1)OC(C)=O (stereo unspecified) | 0.65% | 11.6% | -0.2% | -7.65% | 15.2% | -0.1%
Cc1ccc(Nc2nc(N)nc3c2ncn3C2OC(CO)C(O)C2O)cc1 (stereo unspecified) | 25.8% | 2.6% | 7.85% | -3.75% | 18.6% | 7.35%
O=CC(O)C(Cl)C(Cl)C(O)CCl (stereo unspecified) | -0.65% and 2.1% | -1.85% and -3.6% | 0.65% and 8.3% | 9.75% and -46% | -2.65% and -11% | 40.7% and -14.5%
N#CC1(C(=O)c2ccccc2)C=Cc2ccccc2N1C(=O)c1ccccc1 (stereo unspecified) | -6.85% | 16.4% | -0.85% | 12.4% | 26.2% | -19.2%
CCOC(=O)C(Cc1c[nH]c2c(N(CCO)CCO)cccc12)(NC(C)=O)C(=O)OCC | -0.45% | -17.2% | 16% | 21.7% | -5.55% | 9.95%
Cc1ccc(S(=O)(=O)C2CC(=O)N(c3ccc(F)c(Cl)c3)C2=O)cc1 (stereo unspecified) | -26.6% | 4.55% | -7.6% | -19.2% | 4.2% | -11.7%
COc1ccc(/C=C(\C(=O)OCC(C)C)c2ccc(OC)c(OC)c2)cc1OC | 2.6% | -17.1% | 8.5% | -6.15% | -7.2% | 16.4%
COc1ccc([N+](=O)[O-])cc1N(C)C | 19.1% | 17.4% | 13.6% | 9% | -14.2% | 4.55%
NC(Cc1ccccc1)C(=O)NC(Cc1ccccc1)C(=O)O (stereo not drawn) (H-Phe-Phe-OH; configuration not given here) | 19.6% and 11.1% | -0.8% and -19.4% | 12.6% and -2.9% | -16.1% and -19.3% | 6.2% and 4.05% | 1.6% and 7.7%
O=C(CSS(=O)(=O)O)Nc1ccccc1 | 17.6% | -0.65% | 7.5% | 14.6% | 9.65% | -8.05%
Cn1c(=O)[nH]c2ccc(Cl)cc2c1=O | 2.75% | -5.85% | -3.25% | -67.8% | 8.15% | 5.85%
Cc1ccc(C)n1CCCCCCCn1c(C)ccc1C | -24.7% | -3.5% | 5.15% | -22.8% | 25.1% | -9.8%
O=C(O)Cc1ccc(O)cc1 | 6.25% | -25.6% | 8.6% | 8.45% | -11.7% | 1.75%
O=C1NC2OCC(O)C(O)C2O1 (stereo unspecified) | 4.6% | 10.1% | -4.15% | 12.4% | 22.4% | 6.45%
O=C(NC(=S)Nc1ccccc1F)c1cccc([N+](=O)[O-])c1 | 26.1% | 77.2% (active) | 79.2% (active) | 11.4% | 49.7% | 80% (active)
COc1ccc(CCNCC(O)CSc2ccc(Cl)cc2)cc1OC (stereo unspecified) | 74.8% (active) | 20.4% | 73% (active) | 27.9% | 22% | 30.6%
c1ccc2c(c1)/C(=N/c1nccs1)N/C2=N\c1nccs1 | 14.1% | -6.35% | -12.2% | -25.6% | 13.1% | -6.65%
